# From PubChem BioAssay AID652105 (National Center for Advancing Translational Sciences (NCATS), 2013)
# Among all 330,000 compounds or so, about 4,100 (1.2%) were called active. Another 2% or so got no clear call; they are omitted. For the sample, actives were picked, then their nearest neighbours and some compounds at random. Values without a mark were called inactive. The calls were made as follows: active = max response of -50% or lower; inconclusive = between -30% and -50%; inactive = -30% or higher.
# Target: Phosphatidylinositol 5-phosphate 4-kinase type-2 alpha (Homo sapiens) (UniProt P48426)
# Assay: qHTS for Inhibitors of phosphatidylinositol 5-phosphate 4-kinase (PI5P4K); also: value at the top dose of about 77 µM
# Conditions: PI5P4Kalpha enzyme, ADP-Glo luminescence, 60 min; stronger effect = lower value
# Procedure, shortened: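 Compounds were pin-transferred onto PI5P4Kalpha and substrate in HEPES pH 7.4 buffer with EGTA, CHAPS and 5% DMSO. ATP (5 microM final) started the reaction, which ran 60 minutes at room temperature before ADP-Glo detection.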
# % is scaled to controls: 0 for no effect and ±100 for the full control effect.
# Chain of Phosphatidylinositol 5-phosphate 4-kinase type-2 alpha (Homo sapiens) (P48426 whole entry, looked up): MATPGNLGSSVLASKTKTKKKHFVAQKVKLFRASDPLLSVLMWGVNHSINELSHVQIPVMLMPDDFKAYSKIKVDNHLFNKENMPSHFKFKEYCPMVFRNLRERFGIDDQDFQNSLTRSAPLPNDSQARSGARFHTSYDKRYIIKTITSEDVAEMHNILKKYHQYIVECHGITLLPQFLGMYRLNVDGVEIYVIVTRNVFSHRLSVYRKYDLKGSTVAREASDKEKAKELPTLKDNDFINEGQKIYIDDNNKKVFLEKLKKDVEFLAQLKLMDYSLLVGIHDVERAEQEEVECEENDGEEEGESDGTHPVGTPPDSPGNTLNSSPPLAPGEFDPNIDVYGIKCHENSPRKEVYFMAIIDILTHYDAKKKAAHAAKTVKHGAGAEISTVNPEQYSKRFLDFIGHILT
row,Structure (SMILES),max response
1,CC(=O)c1ccc(S(=O)(=O)N2CCC3(CC2)OCCO3)cc1,1.8%
2,COc1ccccc1CNC(=O)c1cc(-c2cc(Cl)ccc2C)n[nH]1,-0.482%
3,COc1ccc(S(=O)(=O)/N=C2\C=C(NS(=O)(=O)c3ccccc3)C(=O)c3ccccc32)cc1,-64.4% (active)
4,COc1ccc(-c2ccc(CN3C(CC(C)C)C(=O)N(Cc4cn(CC5CCCCC5)nn4)CCS3(=O)=O)cc2)cn1 (stereo not given),-0.614%
5,CCCCNC(=O)OC1CC2CC1[C@H]1CCCCN1C2=O (stereo not given in full),2.78%
6,CCOc1ccc(-n2c(O)c(/C=N/Nc3nnc(C)c(=O)[nH]3)c3ccccc3c2=O)cc1,-64% (active)
7,CN(Cc1ccccc1F)c1cc2c(c3c1ccn3C)C1CCC2O1 (stereo not given),-0.125%
8,COC(=O)[C@]12CCCCC=C1N(CCC1=CCCCC1)C(=O)[C@H](CC(=O)NCC1CCCCC1)C2,7.3%
9,CCOC(=O)c1cc2c(=O)[nH]c(C(Cl)(Cl)Cl)nc2o1,-59.5% (active)
10,O=C(NC1CCCCC1)C(c1cc2ccccc2o1)n1c(=O)c(-c2ccco2)nc2ccccc21 (stereo not given),-75.5% (active)
11,Cc1ccc(-c2c(N)nc3ncccn23)cc1,0.002%
12,O=C(O)c1ccccc1/C=N/Nc1ccc(S(=O)(=O)Nc2ccc(Cl)cc2)cc1[N+](=O)[O-],-7.22%
13,CCN(CC)C(=O)CSC(Nc1cccc(F)c1)=C(C#N)C#N,-66.7% (active)
14,O=C(NCc1ccc(F)cc1)c1cc(C2CCCCN2C(=O)c2ccccn2)on1 (stereo not given),-11.1%
15,O=C(CNC(=O)C1COc2ccccc2O1)N/N=C/c1cc(Br)c(O)c(Br)c1 (stereo not given),-78.5% (active)
16,CC(C)C[C@H]1CNC(=O)C(=O)N1C[C@@H]1CCCN1C[C@H](Cc1ccccc1)N1C[C@H](CC(C)C)N(CC2CCCCCC2)C(=O)C1=O,-0.689%
17,O=C(CSc1nnc(SCc2ccc(F)cc2)s1)Nc1ccc(C(=O)O)cc1,-51.9% (active)
18,O=C(NCc1cccnc1)c1cc(C2CCCCN2C(=O)CCc2ccccc2)on1 (stereo not given),-8.66%
19,O=C(O)c1cc([N+](=O)[O-])c(Nc2cccc3ccccc23)c([N+](=O)[O-])c1,-64.5% (active)
20,CCNC(=O)c1cc2c(c(-c3cccc(-c4cncnc4)c3)n1)[C@H](CCO)N(C(C)=O)C2,1.34%

row,Structure (SMILES),max response
1,N#C/C(=C(/O)COc1cccc2ccccc12)c1nc2ccccc2[nH]1,-15.3%
2,CC1(C(=O)NCc2ccccc2)CN(S(C)(=O)=O)CC(=O)N1CC(F)(F)F (stereo not given),-7.01%
3,O=C(Cc1cccs1)Nc1nnc(SCc2ccc(F)cc2)s1,6.84%
4,COC(=O)C[C@H]1C=C[C@@H](NS(=O)(=O)c2ccc(C)cc2)[C@@H](CO)O1,0.772%
5,Cc1ccc(C)c(C(O)c2ncc(-c3cccc4ccccc34)[nH]2)c1 (stereo not given),-1.21%
6,COc1ccc(CNc2nc3c(c(=O)[nH]c(=O)n3C)n2Cc2ccccc2)cc1,6.3%
7,CCOC(=O)[C@H]1Nc2ccc(Cl)cc2[C@@H]2[C@H]1C1CC(c3ccccc31)N2C(=O)OCc1ccccc1 (stereo not given in full),19.9%
8,COc1ccc(C)cc1-n1nnnc1SCc1nc2ccccc2c(=O)[nH]1,-6.87%
9,CCCCCCCCN1C(=O)[C@H](CC(=O)NCc2cccc3ccccc23)C[C@@]2(C(=O)OC)CCCCC=C12,22.3%
10,CCC(=O)NC(=Nc1nc2ccccc2s1)NC(=O)CC,10.4%
11,CCOC(=O)C[C@H]1c2ccc(C(F)(F)F)cc2S(=O)(=O)N1c1ccccc1,2.77%
12,COc1ccc(C(C#N)=C2C=CC(=NO)c3ccccc32)cc1,-8.83%
13,COCCNC(=O)C1C(=O)Nc2ccccc2C(=O)N1c1ccc2c(c1)OCCO2 (stereo not given),7.16%
14,CCCCC[C@H](C)N1C[C@@H](COCc2ccccc2)Oc2cc(N3CC[C@@H](N(C)C)C3)ccc2S1(=O)=O,27.1%
15,Cc1noc(C)c1-c1ccc(C(=O)NCc2ccncc2)c2occc12,1.04%
16,Cc1ccc(CNC(=O)c2cccc3c2C(=O)c2ccc(N4CCC(C)CC4)cc2S3(=O)=O)cc1,-1.75%
17,Cc1ccc(Cc2c(-c3ccco3)nc3ccc(Cl)cn23)cc1,-53.8% (active)
18,COc1ccc(-c2ccc(C(=O)NC(C)C)c3occc23)c(C)c1,4%
19,CCOC(=O)/C=c1\s/c(=C\c2ccccc2OC)c(=O)n1CC(=O)N1CCOCC1,-6.89%
20,O=C(Nc1cccc2ccccc12)c1[nH]c(-c2ccccc2)c2c1C(=O)N(C1CC1)C2=O,-0.344%

row,Structure (SMILES),max response
1,Cc1ccnc(N2CCCC(C(=O)NC3CC3)C2)n1 (stereo not given),-0.042%
2,O=C1CCCC(O)=C1N=Nc1ccc2ncsc2c1,-66.1% (active)
3,S=c1[nH]nc(COc2ccccc2)n1-c1ccccc1,2.36%
4,CC(=O)c1ccc(S(=O)(=O)N2CCN(C(=O)/C=C/c3ccc4ccccc4n3)CC2)cc1,-58.5% (active)
5,Clc1cccc(Cc2c(-c3cccc(Cl)c3)nc3ccc(Cl)cn23)c1,-3.6%
6,Cc1cccc(C)c1NC(=O)C(c1cccc2ccccc12)n1c(=O)c(-c2ccco2)nc2ccccc21 (stereo not given),-75.2% (active)
7,N#CCC(=O)Nc1ccc(C(=O)OCC(=O)Nc2sc3c(c2C#N)CCCC3)cc1,-64.2% (active)
8,Fc1cccc(Cc2c(-c3ccc(Cl)cc3)nc3ccc(Cl)cn23)c1,1.89%
9,CN(C)C(=O)c1cccc(-c2cnc3sc(NCc4ccc5c(c4)OCO5)nn23)c1,-16.9%
10,N#CCc1c(C#N)c(N)nc(N2CCCC2)c1C#N,-5.04%
11,COc1ccc(C(C(=O)Nc2c(C)cccc2C)N2CCN(c3ccc(C)cc3)CC2)cc1 (stereo not given),5.89%
12,CCC(=O)N1Cc2cc(C(=O)NCc3cccc(F)c3)nc(-c3cccc(C4=CCCC4)c3)c2[C@H]1CCO,-0.668%
13,CCCc1nc2c3ccccc3ccn2c1Cc1ccccc1C(F)(F)F,-0.571%
14,CCCCN(C=O)c1c(CC)nc2c(OCCC3CCCCC3)cccn12,-11.5%
15,COc1ccc(C2OC(CCc3ccccc3)Cc3[nH]c(=S)[nH]c(=O)c32)cc1 (stereo not given),-4.14%
16,CCc1nc2c(OCc3ccc(Cl)cc3Cl)cccn2c1N(C)C(=O)C(C)C,2.81%
17,CC(Sc1ccc(S(=O)(=O)N2CCN(C)CC2)cn1)C(=O)NC1CCCC(C)C1C (stereo not given),0.777%
18,CC1(Cc2ccccc2C#N)C(=O)Nc2ccc(-c3ccc4[nH]ccc4c3)cc21 (stereo not given),-19.1%
19,Cc1ccnc(-n2sc3ccccc3c2=O)n1,-98.6% (active)
20,O=CNc1cc(-c2ccc(C(=O)N3CCOCC3)cc2)cn2c(-c3ccc(F)cc3)cnc12,-15.7%
